{"source": "PubChem BioAssay (NCATS)", "target": "Calcium and integrin-binding protein 1 (Homo sapiens) (UniProt Q99828)", "sequence (Q99828 whole entry, looked up)": "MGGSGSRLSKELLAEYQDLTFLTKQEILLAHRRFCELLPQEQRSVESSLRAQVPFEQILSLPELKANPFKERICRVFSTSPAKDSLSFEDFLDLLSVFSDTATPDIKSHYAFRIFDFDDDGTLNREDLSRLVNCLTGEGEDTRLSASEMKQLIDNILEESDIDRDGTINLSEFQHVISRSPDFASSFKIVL", "assay": "Primary qHTS for Identification of Calcium Integrin Binding Protein 1 (CIB1) Competitor (AID 1508620);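 note: GST tagged CIB1 binding a fluorescein labelled alphaIIb integrin peptide tracer; top concentration of the series differs between compounds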", "procedure,_shortened": "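Fluorescence polarization competition: CIB1-GST (1 uM final) preincubated with compound 15 min at room temperature, then FITC-labeled alphaIIb peptide (100 nM final) added for another 15 min. Polarization read at Ex 480/Em 540.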", "note": "Results filed as inconclusive are left out. A call without a number means that no potency is given here. Active and inactive are the calls of the source. Calls come from the whole dose curve; as a rule, active = well fitted inhibition curve with a large enough effect; inconclusive = small, poorly fitted or top-dose-only effect; inactive = flat fitted curve, though single readings scatter."}
{"smiles": "CCOC(=O)c1c(CNCc2ccccc2F)c2sc(C)cc2n1C", "values": [{"measurement": "Potency", "result": "inactive"}]}
